Screening data (PubChem BioAssay)
Shown are actives, neighbours in structure and some others; about 1.6% of the full set was active somewhere.
Sa ugtP lethal: growth inhibition of S. aureus ugtP deletion strain. S. aureus RN4220 ugtP deletion, OD600 growth, 16 h. growth inhibition, % (no concentration beside the values). 330,000 compounds, 0.54% hits. AID 1259309; in the data active means growth inhibition above about 68%
RecA splice inh: inhibitors of M. tuberculosis RecA intein splicing | AID 2221 | 290,000 compounds, 0.75% hits | P9WHJ3 | inhibition, % (test concentration not listed) | cell-free RecA intein splicing, fluorescence; in the data active means inhibition above about 30%
Mtb hypoxia rep: Mtb hypoxia fluorescent reporter inhibition | 300,000 compounds, 0.1% hits | fluorescence inhibition, % (no concentration beside the values) | M. tuberculosis hypoxia-regulated fluorescent reporter, fluorescence | AID 1159583; in the data active means fluorescence inhibition mostly above about 23%, no sharp cut-off; inactive means mostly below about 17%
CCHF vOTU inh-1: blocks the CCHF virus ovarian tumor domain protease. CCHFV vOTU protease, Pep-AMC fluorescence. inhibition, % at 11.5 µM. 370,000 compounds, 0.55% hits
BJeLR lethal: kills HRASV12-expressing BJeLR cells | inhibition, % (test concentration not listed) | 300,000 compounds, 0.17% hits | BJeLR (HRASV12) viability, CellTiter-Glo ATP luminescence, 48 h; in the data active means inhibition above about 50%
Sa RN4220 lethal: kills Staphylococcus aureus RN4220; S. aureus RN4220 growth, OD600, 16 h; inhibition, % (no concentration beside the values); 330,000 compounds, 0.33% hits; AID 1259311; in the data active means inhibition above about 85%
GFP chromophore: counter-screen GFP chromophore formation inhibition; shares compounds with RecA splice inh; cell-free GFP chromophore formation, fluorescence; EC50, µM; 2,100 compounds, 83% hits; AID 434968; call rule not given here
CCHF vOTU inh-2: CCHFV vOTU protease inhibition, confirmation | shares compounds with CCHF vOTU inh-1 | Recombinant CCHFV vOTU, Pep-AMC fluorescence | inhibition, % at 11.5 µM | 1,900 compounds, 17% hits
Of the large screens only hits and unclear results are named; the others gave an inactive call (follow-up assays come after a bar, where shown). Unless noted, no stated cut-off is given here; in the data, active means inhibition above about 30%; inactive means the rest.

Cc1cc(C)c(S(=O)(=O)/N=C2\C=C(Nc3ccc(C(=O)O)cc3)C(=O)c3ccccc32)c(C)c1	RecA splice inh 96, CCHF vOTU inh-1 125 (no result: Sa ugtP lethal, Mtb hypoxia rep, Sa RN4220 lethal) | GFP chromophore 0.87 | CCHF vOTU inh-2 111
CC1CCc2nc(C(C#N)=Cc3ccncc3)sc2C1 (configuration not stated)	none (no result: RecA splice inh, CCHF vOTU inh-1, BJeLR lethal)
COC(=O)c1nc(-c2ccc3c(n2)C(=O)C(N)=C(OC)C3=O)c(N)c(-c2ccc(OC)c(OC)c2O)c1C	RecA splice inh 94, CCHF vOTU inh-1 37, BJeLR lethal 64 | GFP chromophore 0.84 | CCHF vOTU inh-2 106
O=C(O)CC1S/C(=N/N=C/c2ccc(-c3ccccc3[N+](=O)[O-])o2)NC1=O (configuration not stated)	RecA splice inh 43, CCHF vOTU inh-1 36 (no result: Sa ugtP lethal, Mtb hypoxia rep, Sa RN4220 lethal) | GFP chromophore 17 | CCHF vOTU inh-2 inactive
CC1=C(C(=O)N(C)C)CC(CC(=O)NCc2cccc3ccccc23)C(=O)N1Cc1ccc(C(C)(C)C)cc1 (configuration not stated)	none (no result: Sa ugtP lethal, RecA splice inh, Mtb hypoxia rep, BJeLR lethal, Sa RN4220 lethal)
O=C(NC1(O)C(=O)c2ccccc2C1=O)c1c(Cl)cccc1Cl	RecA splice inh 34, CCHF vOTU inh-1 62 | GFP chromophore 36 | CCHF vOTU inh-2 inactive
COc1ccc(CNc2ccc3cn[nH]c3c2)c(OC)c1OC	RecA splice inh 46, CCHF vOTU inh-1 40 | GFP chromophore 1.2 | CCHF vOTU inh-2 inactive
CCc1ccc(S(=O)(=O)/N=C2\C=C(Nc3cccc(C(=O)O)c3)C(=O)c3ccccc32)cc1	RecA splice inh 95, CCHF vOTU inh-1 137 (no result: Sa ugtP lethal, Mtb hypoxia rep, Sa RN4220 lethal) | GFP chromophore 0.42 | CCHF vOTU inh-2 115
COC1=C(Nc2ccc(O)cc2)C(=O)c2ccccc2C1=O	RecA splice inh 58, CCHF vOTU inh-1 40 | GFP chromophore 13 | CCHF vOTU inh-2 inactive
Cc1ccccc1-c1cc2c(nn1)-c1ccccc1C2=O	RecA splice inh 75, CCHF vOTU inh-1 96 | GFP chromophore 13 | CCHF vOTU inh-2 94
COc1cc2c(cc1OC)-c1c(OC)c(OC)cc3c1C(C2)N(C)CC3 (configuration not stated)	RecA splice inh 71, CCHF vOTU inh-1 38 (no result: Mtb hypoxia rep) | GFP chromophore 4.3 | CCHF vOTU inh-2 51
COc1ccc(O)c(C(c2c(C)[nH][nH]c2=O)c2c(C)[nH][nH]c2=O)c1	RecA splice inh 92, CCHF vOTU inh-1 84 (no result: Sa ugtP lethal, Mtb hypoxia rep, Sa RN4220 lethal) | GFP chromophore 3.8 | CCHF vOTU inh-2 inactive
COc1ccc2c(c1)CCC1C2CC[C@]2(C)C(C(=O)O)CC12 (some centres not stated)	none (no result: RecA splice inh, CCHF vOTU inh-1, BJeLR lethal)
CC[C@@]12C(=O)N(c3cccc(Br)c3)C(=O)N1C(c1ccc(Br)cc1)C1C(=O)N(C(C)(C)C)C(=O)C12 (some centres not stated)	none (no result: RecA splice inh, CCHF vOTU inh-1, BJeLR lethal)
CCC(=O)NC(=S)Nc1ccc(N2CCOCC2)cc1	none
CCn1c(O)c(N=Nc2ccc(S(=O)(=O)N3CCOCC3)cc2)c(=O)n(CC)c1=S	none
C(=NNc1nc2ccccc2[nH]1)c1ccccn1	none (no result: RecA splice inh, CCHF vOTU inh-1, BJeLR lethal)
O=C(NC1(O)C(=O)c2ccccc2C1=O)c1ccccc1	RecA splice inh 50, CCHF vOTU inh-1 49 (no result: Mtb hypoxia rep) | GFP chromophore 16 | CCHF vOTU inh-2 31
COc1ccc(NC2=C(NCCO)C(=O)c3ccccc3C2=O)cc1	RecA splice inh 56, CCHF vOTU inh-1 88 | GFP chromophore 31 | CCHF vOTU inh-2 57
CC=CC=CC(=O)Nc1cccc(C2=NOC3(C2)CC(C(N)=O)N(C(=O)C2CCC(=O)N2)C3)c1 (configuration not stated)	none (no result: RecA splice inh, CCHF vOTU inh-1, BJeLR lethal)
COc1ccc2c(c1)OCC1C2N2C(=O)C(C)NC(=O)[C@@]2(C)C1c1ccccc1 (some centres not stated)	none (no result: RecA splice inh, CCHF vOTU inh-1, BJeLR lethal)
COc1cc(NC(C)CCCN)c2ncccc2c1Oc1ccccc1 (configuration not stated)	RecA splice inh 36, CCHF vOTU inh-1 30 | GFP chromophore 33 | CCHF vOTU inh-2 inactive
COc1ccc(NC(=S)Nc2ccc3nsnc3c2)cc1	RecA splice inh 40, CCHF vOTU inh-1 118 | GFP chromophore inactive | CCHF vOTU inh-2 100
CN(C1=C(NC(=O)c2ccccc2)C(=O)c2ccccc2C1=O)C1CCS(=O)(=O)C1 (configuration not stated)	RecA splice inh 93, CCHF vOTU inh-1 89 | GFP chromophore 2.7 | CCHF vOTU inh-2 78
c1ccc2c(CC3CNCCN3CC3CCCCC3)cccc2c1 (configuration not stated)	none (no result: RecA splice inh, CCHF vOTU inh-1, BJeLR lethal)
